Legend:
Conditions in all cases: concentration: 1 μM, replicates: in singlicate; n = 1
TNNI3K = system: TNNI3K
TRKA = system: T1, TRKA
T1 construct: gene NTRK1

TRKB = system: TRKB
TRKC = system: T2, TRKC
T2 construct: gene NTRK3

TRPM6 = system: TRPM6
TSSK1B = system: TSSK1B
TSSK3 = system: TSSK3
TTK = system: TTK
TXK = system: TXK
[1] = system: TYK2(JH1domain-catalytic)
[2] = system: TYK2(JH2domain-pseudokinase)
TYRO3 = system: TYRO3
ULK1 = system: ULK1
ULK2 = system: ULK2
ULK3 = system: ULK3
VEGFR2 = system: T3, VEGFR2
T3 construct: gene KDR

VPS34 = system: T4, VPS34
T4 construct: gene PIK3C3

VRK2 = system: VRK2
WEE1 = system: WEE1
WEE2 = system: WEE2
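Note: KINOMEscan kinase panel screen.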

| SMILES | %Inh (TNNI3K) | %Inh (TRKA) | %Inh (TRKB) | %Inh (TRKC) | %Inh (TRPM6) | %Inh (TSSK1B) | %Inh (TSSK3) | %Inh (TTK) | %Inh (TXK) | %Inh [1] | %Inh [2] | %Inh (TYRO3) | %Inh (ULK1) | %Inh (ULK2) | %Inh (ULK3) | %Inh (VEGFR2) | %Inh (VPS34) | %Inh (VRK2) | %Inh (WEE1) | %Inh (WEE2) |
| --- | --- | --- | --- | --- | --- | --- | --- | --- | --- | --- | --- | --- | --- | --- | --- | --- | --- | --- | --- | --- |
| Nc1ncnc2scc(-c3ccc(NC(=O)Cc4cc(F)ccc4F)cc3)c12.O=C(O)C(F)(F)F [SB-731254-M] | 0% | 62% | 72% | 71% | 31% | 0% | 0% | 0% | 8% | 2% | 0% | 0% | 11% | 1% | 34% | 80% | 0% | 0% | 0% | 0% |
| Cl.Cl.NCC(NC(=O)c1cc(-c2cccnc2)c(-c2ccnc3[nH]ccc23)s1)c1ccccc1 (centres unmarked) [GSK1323434] | 26% | 31% | 40% | 48% | 34% | 14% | 19% | 4% | 0% | 28% | 37% | 0% | 4% | 0% | 0% | 0% | 45% | 15% | 8% | 13% |
| O=C(Nc1n[nH]c2nc(-c3ccccc3O)ccc12)C1CC1 [SB-711880] | 0% | 49% | 17% | 16% | 0% | 0% | 0% | 18% | 0% | 0% | 6% | 0% | 0% | 0% | 16% | 0% | 0% | 0% | 0% | 79% |
| CCn1c(-c2nonc2N)nc2c(-c3ccccc3)ncc(OCCCN)c21.O=C(O)C(F)(F)F.O=C(O)C(F)(F)F [GSK260205] | 16% | 0% | 23% | 26% | 19% | 11% | 24% | 0% | 0% | 88% | 95.2% | 0% | 9% | 0% | 4% | 21% | 0% | 28% | 2% | 8% |
| Nc1cccc(-c2ccc3c(N)n[nH]c3c2)c1 [GSK2193613] | 0% | 35% | 40% | 19% | 0% | 0% | 8% | 21% | 3% | 13% | 0% | 0% | 6% | 0% | 3% | 0% | 21% | 30% | 5% | 10% |
| CN(C)CCNS(=O)(=O)c1ccc(-c2ccnc3[nH]ccc23)cc1 [GSK977620] | 3% | 93.4% | 63% | 54% | 0% | 58% | 15% | 50% | 91% | 46% | 26% | 3% | 73% | 0% | 27% | 0% | 57% | 0% | 35% | 0% |
| Cc1nn2c(=O)cc(N3CCO[C@H](C)C3)nc2n1Cc1cccc(Cl)c1Cl [GSK2373693] | 60% | 0% | 7% | 0% | 0% | 21% | 5% | 0% | 0% | 17% | 18% | 15% | 78% | 0% | 14% | 0% | 96.5% | 0% | 0% | 0% |
| Cc1cc(-c2ccnc(Nc3cccc(C#N)c3)n2)cc(C)c1O [GSK1440913] | 25% | 78% | 9% | 39% | 0% | 5% | 7% | 54% | 35% | 60% | 99.4% | 23% | 1% | 0% | 54% | 6% | 70% | 3% | 0% | 2% |
| O=C(Nc1c(F)cccc1F)c1cc(C(=O)c2ccccc2F)c[nH]1 [GSK1326180] | 0% | 27% | 0% | 12% | 0% | 0% | 24% | 6% | 0% | 0% | 0% | 0% | 15% | 0% | 2% | 0% | 5% | 0% | 2% | 6% |
| Cc1ccc(-c2ccc3occ(-c4ccc(S(C)=O)cc4)c3c2)nn1 (centres unmarked) | 0% | 0% | 0% | 11% | 0% | 0% | 0% | 8% | 2% | 1% | 18% | 0% | 0% | 0% | 0% | 0% | 61% | 0% | 0% | 0% |
